Results published in PubChem BioAssay.
Activity calls are given as the source filed them.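 The calls were made as follows: active = compounds whose cell count with miR-34 switched on is under 0.7 times the count with it off; inactive = the rest.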 Numbered stars: 1 amine (or outer) side, 2 acyl side, 3 side chain; on linkers, the order of the positions; unused ones are H or OH. Bridge positions count the residues as written; N and C are the ends. Square brackets hold non-standard residues; d marks the D form. Peptide text beside a SMILES is read from it. * marks the point of attachment. ξ: configuration not given here. ΔAla(E,3-NHCONH2) = NC(=O)N/C=C(/N)C(=O)O; X1 = NC1=NCCC(C(N[*:1])C(=O)[*:2])N1; Heptanoyl(6-Me) = CC(C)CCCCC(=O)*; ξβ3hOrn = NCCCC(N)CC(=O)*; Orn = NCCC[CH](N)C(=O)O; Dab = NCC[CH](N)C(=O)O; Dap = NC[CH](N)C(=O)O

test: viability loss with induced miR-34 in A549 – imaging, A549 dox-inducible miR-34, nuclei and caspase counts, primary screen (AID 1347080); conditions: A549 miR-34 inducible, Hoechst nuclei count, 48 h; active compounds read low; cell number ratio, induced over uninduced; also: test concentration not given here

Row | SMILES | fold change
1 | CO/N=C(\C(=O)NC1C(=O)N2C(C(=O)OCOC(=O)C(C)(C)C)=C(/C=C\c3scnc3C)CSC12)c1csc(N)n1 (centres undefined) | 0.904 (inactive)
2 | CC(C)CC1NC(=O)C(CCCN)NC(=O)C(C(C)C)NC(=O)C2CCCN2C(=O)C(Cc2ccccc2)NC(=O)C(CC(C)C)NC(=O)C(CCCN)NC(=O)C(C(C)C)NC(=O)C2CCCN2C(=O)C(Cc2ccccc2)NC1=O (centres undefined) (cyclo(FPV[Orn]LFPV[Orn]L); configuration not given here) | 0.889 (inactive)
3 | CC(=O)OC1CCC2C3CCc4cc(O)ccc4C3CCC12C (centres undefined) | 0.907 (inactive)
4 | O=C1O[C@H](C(O)CO)C(O)=C1O (some centres undefined) | 0.918 (inactive)
5 | CO/N=C(/C(=O)N[C@@H]1C(=O)N2C(C(=O)O)=C(CSc3nc(=O)c(O)nn3C)CS[C@H]12)c1csc(N)n1 | 0.888 (inactive)
6 | NCCCC(N)CC(=O)NCC1NC(=O)C(CO)NC(=O)C(N)CNC(=O)C(C2CCN=C(N)N2)NC(=O)/C(=C\NC(N)=O)NC1=O (stereo not drawn) (H-[Dap]S[Dap](ξβ3hOrn)[ΔAla(E,3-NHCONH2)][X1]; lactam 1-C; configuration not given here) | 0.856 (inactive)
7 | CCCCCCCCCCCCCCCC(=O)O[C@@H]1[C@@H](O)[C@@H](O)C([C@H](NC(=O)[C@@H]2C[C@@H](CCC)CN2C)[C@H](C)Cl)O[C@@H]1SC (some centres undefined) | 0.819 (inactive)
8 | CO/N=C(/C(=O)NC1C(=O)N2C(C(=O)OC(C)OC(C)=O)=C(COC(N)=O)CSC12)c1ccco1 (centres undefined) | 0.889 (inactive)
9 | O=C(N[C@@H](CO)[C@H](O)c1ccc([N+](=O)[O-])cc1)C(Cl)Cl | 1 (inactive)
10 | C[C@]12C=CC(=O)C=C1CCC1C2[C@@H](O)C[C@@]2(C)C1CC[C@]2(O)C(=O)COC(=O)CCC(=O)O (some centres undefined) | 0.822 (inactive)
11 | CC1=C(C(=O)O)N2C(=O)[C@@H](NC(=O)C(N)c3ccc(O)cc3)[C@H]2SC1 (some centres undefined) | 0.948 (inactive)
12 | CCC(=O)OCC(=O)[C@@]1(OC(=O)CC)[C@@H](C)CC2C3CCC4=CC(=O)C=C[C@]4(C)C3(F)[C@@H](O)C[C@@]21C (some centres undefined) | 0.918 (inactive)
13 | C/C=C\C1=C(C(=O)O)N2C(=O)C(NC(=O)C(N)c3ccc(O)cc3)C2SC1 (centres undefined) | 0.891 (inactive)
14 | C[C@H]1CC2C([C@@H](O)C[C@@]3(C)C2CC[C@]3(O)C(=O)COC(=O)CCC(=O)O)[C@@]2(C)C=CC(=O)C=C12 (some centres undefined) | 0.962 (inactive)
15 | NCC1CCCCC1CC(=O)O (centres undefined) | 0.945 (inactive)
16 | CC1=C(C(=O)O)N2C(=O)[C@@H](NC(=O)[C@H](N)C3=CCC=CC3)C2SC1 (some centres undefined) | 0.89 (inactive)
17 | CC[C@@H]1OC(=O)C[C@@H](O)[C@H](C)[C@@H](O[C@@H]2O[C@H](C)[C@@H](O)[C@H](N(C)C)[C@H]2O)[C@@H](CCN2C[C@H](C)C[C@H](C)C2)C[C@@H](C)C(=O)/C=C/C(C)=C\[C@@H]1CO[C@@H]1O[C@H](C)[C@@H](O)[C@@H](OC)[C@H]1OC | 0.885 (inactive)
18 | CCC(C)C1NC(=O)C(CCN)NC(=O)C(NC(=O)C(CCN)NC(=O)C(NC(=O)C(CCN)NC(=O)CCCCC(C)C)C(C)O)CCNC(=O)C(C(C)O)NC(=O)C(CCN)NC(=O)C(CCN)NC(=O)C(C(C)CC)NC1=O (centres undefined) ({Heptanoyl(6-Me)}-[Dab]T[Dab][Dab][Dab]II[Dab][Dab]T; lactam 4-C; configuration not given here) | 0.901 (inactive)
19 | COc1cc(NS(C)(=O)=O)ccc1Cc1c2ccccc2nc2ccccc12 | 0.911 (inactive)
20 | CC(CCC(=O)O)[C@H]1CCC2C3C(=O)C[C@@H]4CC(=O)CC[C@]4(C)C3CC(=O)[C@@]21C (some centres undefined) | 0.923 (inactive)
21 | CC1C/C=C/C=C/C=C/C=C/C(O[C@@H]2O[C@H](C)[C@@H](O)[C@H](N)[C@@H]2O)CC2OC(O)(CC(O)CC3OC3/C=C/C(=O)O1)CC(O)C2C(=O)O (some centres undefined) | 0.858 (inactive)
22 | CC(=O)OCC(=O)[C@@]1(OC(C)=O)[C@@H](C)CC2C3C[C@H](F)C4=CC(=O)C=C[C@]4(C)[C@@]3(F)[C@@H](O)C[C@@]21C (some centres undefined) | 0.928 (inactive)
23 | CC(C)c1c(C(=O)c2ccccc2)c(-c2ccccc2)c(-c2ccc(F)cc2)n1CC[C@@H](O)C[C@@H](O)CC(=O)O | 0.867 (inactive)
24 | CCC(C)C(=O)O[C@H]1C[C@H](O)C=C2C=C[C@H](C)[C@H](CC[C@@H](O)C[C@@H](O)CC(=O)O)C21 (some centres undefined) | 0.861 (inactive)
